Measured values reported in PubChem BioAssay.
Where “and” joins values, the source holds several entries; their conditions need not be identical. Identical values can stand only once. Calls of active or inactive are those of the source. Unless noted, no rule for the calls is given here.

Tests used:
[1] = system: XIP peptide (Xip251-270) binding; assay: small-molecule binders of XIP peptide, primary screen, biochemical, small-molecule microarray, fluorescence 635/667 nm, 0.1 µg/mL protein (AID 1182); details: fluorescent protein binding, 635 nm, higher = more signal, called active from +8 up or from −8 down
XIP peptide (Xip251-270) = assay: small-molecule binders of XIP peptide, primary screen, biochemical, small-molecule microarray, fluorescence 635/667 nm, 0.5 µg/mL protein (AID 1183); details: small-molecule microarray binding, fluorescence 635 nm; higher = more signal
[2] = Plasmodium falciparum growth inhibition, primary screen, strain 3D7, DAPI fluorescence, 100 nL (AID 1184);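 also: parasites grown inside human red blood cells in medium with human serum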; details: P. falciparum 3D7 growth, 3 d, higher = more signal
[3] = target: Homeobox protein Hox-A13 (Mus musculus) (UniProt Q62424); assay: inhibitors of HoxA13-DNA binding, primary screen, biochemical, fluorescence polarization, labeled oligonucleotide (AID 1185); details: 15 min, higher = more signal, called active from +8 up or from −8 down
[4] = inhibitors of hydroxyurea-induced Chk1 phosphorylation, primary screen, imaging, HeLa, phospho-Chk1 antibody, percent positive cells (AID 1186); details: hydroxyurea-induced phospho-Chk1 immunofluorescence imaging, higher = more signal
[5] = inhibitors of hydroxyurea-induced Chk1 phosphorylation, primary screen, imaging, HeLa, phospho-Chk1 nuclear intensity (AID 1187); details: hydroxyurea-induced phospho-Chk1 immunofluorescence imaging, higher = more signal

Sequence of Homeobox protein Hox-A13 (Mus musculus) (Q62424 whole entry, looked up): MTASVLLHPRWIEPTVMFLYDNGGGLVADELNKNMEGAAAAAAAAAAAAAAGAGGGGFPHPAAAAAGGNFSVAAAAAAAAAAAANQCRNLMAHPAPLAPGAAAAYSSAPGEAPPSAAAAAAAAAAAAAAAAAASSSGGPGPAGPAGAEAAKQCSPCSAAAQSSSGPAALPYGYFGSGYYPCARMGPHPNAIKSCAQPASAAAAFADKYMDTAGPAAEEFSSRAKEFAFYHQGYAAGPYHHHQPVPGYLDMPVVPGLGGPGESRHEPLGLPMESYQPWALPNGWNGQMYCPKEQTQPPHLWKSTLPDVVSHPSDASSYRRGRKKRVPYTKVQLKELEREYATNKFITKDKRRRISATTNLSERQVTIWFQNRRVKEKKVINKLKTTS

Structure (SMILES)	composite z-score [1]	composite z-score (XIP peptide (Xip251-270))	z-score [2]	z-score [3]	z-score [4]	z-score [5]
COC(=O)[C@@]1(Cc2ccccc2)[C@H]2c3cc(C(=O)N(C)C)n(C[C@H](O)CO)c3C[C@H]2CN1C(=O)c1ccccc1	0.386 (inactive) and -0.28 (inactive)	-0.0997 and 0.84	-0.894 and -0.297	-2.22 (inactive) and -4.41 (inactive)	-0.601 (inactive) and 1.42 (inactive)	-0.292 (inactive) and 1.06 (inactive)
C=CC[C@H](O)c1ccc(OCCO)cc1	0.179 (inactive) and 0.125 (inactive)	-1.28 and -0.655	-0.597 and 1.72	-0.488 (inactive) and -0.803 (inactive)	-0.23 (inactive) and 0.182 (inactive)	0.313 (inactive) and 0.469 (inactive)
C=CCN(C(=O)C(c1cccs1)N(C(=O)/C=C\C(=O)O)C(C)(C)CO)c1ccc(OC)cc1 (centres undefined)	-0.114 (inactive) and 0.302 (inactive)	-1.17 and -0.372	-0.89 and 0.294	-0.168 (inactive) and -2.07 (inactive)	-0.951 (inactive) and -0.63 (inactive)	-1.17 (inactive) and -0.0664 (inactive)
C=CCN(Cc1ccccc1)C(=O)C1N(c2c(Cl)cccc2CO)C(=O)C2C(C(=O)O)C3C=CC21O3 (centres undefined)	0.297 (inactive) and -0.407 (inactive)	-2.24 and -0.403	-0.0029 and -1.42	0.428 (inactive) and -1.12 (inactive)	-0.544 (inactive) and -0.696 (inactive)	-0.649 (inactive) and -0.167 (inactive)
C=CCN(Cc1ccccc1)C(=O)C1N(CCCCCCO)C(=O)C2C(C(=O)O)C3C=CC21O3 (centres undefined)	-0.0934 (inactive) and -0.383 (inactive)	-0.673 and 0.372	0.865 and 1.05	-0.888 (inactive) and 0.0908 (inactive)	0.909 (inactive) and 0.53 (inactive)	0.798 (inactive) and 0.751 (inactive)
C=CCN(C(=O)C1N(CCCCCCO)C(=O)C2C(C(=O)O)C3C=CC21O3)C(C)(C)C (centres undefined)	-0.501 (inactive) and -0.559 (inactive)	0.429 and -1	-0.0557 and 0.444	-0.569 (inactive) and -2.68 (inactive)	-0.178 (inactive) and -0.102 (inactive)	-0.0517 (inactive) and 0.113 (inactive)
C=C[C@@H](C)[C@H](O)c1ccc(O)c2ccccc12	-0.299 (inactive) and 0.342 (inactive)	0.892 and 0.102	-0.559 and 0.666	-3.78 (inactive) and -2.87 (inactive)	0.311 (inactive) and 0.801 (inactive)	0.0888 (inactive) and 0.837 (inactive)
CCOC(=O)[C@@H]1CC=C2CC1C(=O)N1CCC[C@@H]1[C@H]2O[Si](C)(C)C(C)(C)C (some centres undefined)	-1.06 (inactive) and -0.793 (inactive)	-1.29 and -0.354	1.82 and -0.618	-1.82 (inactive) and -4.44 (inactive)	0.113 (inactive) and -0.726 (inactive)	0.0897 (inactive) and -0.761 (inactive)
C=CCN(CCCC)C(=O)C1N(c2c(Cl)cccc2CO)C(=O)C2C(C(=O)O)C3C=CC21O3 (centres undefined)	-0.523 (inactive) and -0.356 (inactive)	0.222 and 0.152	-1.23 and -1.7	-1.12 (inactive) and -1.43 (inactive)	0.304 (inactive) and -0.273 (inactive)	0.151 (inactive) and 0.131 (inactive)
COC(=O)c1c2oc(c1C(=O)OC)C(=O)N[C@@H](Cc1ccccc1)Cn1cc(nn1)C1(CCCCC1)NC(=O)N[C@H](CO)CC2	0.398 (inactive) and -0.338 (inactive)	0.762 and 0.215	0.53 and 1.25	-4.76 (inactive) and -2.08 (inactive)	-0.496 (inactive) and 0.267 (inactive)	0.184 (inactive) and 0.279 (inactive)
CCC[C@@H]1C[C@@]1(CCC)[C@@H](NC(=O)c1ccc(-c2ccccc2)cc1)c1cccc(Cl)c1	0.176 (inactive) and 0.184 (inactive)	-0.659 and 0.146	-0.687 and -1.16	-3.47 (inactive) and -5.25 (inactive)	0.722 (inactive) and 0.514 (inactive)	-0.198 (inactive) and 0.301 (inactive)
COC(=O)[C@@]1(Cc2ccccc2)[C@H]2c3cc(C(=O)N(C)C)n(Cc4ccc(C)c(F)c4F)c3C[C@H]2CN1C(=O)c1ccccc1	-0.103 (inactive) and -0.157 (inactive)	0.639 and 0.462	-1.74 and -1.65	-4.22 (inactive) and -3.34 (inactive)	-0.387 (inactive) and 0.293 (inactive)	-0.653 (inactive) and 0.169 (inactive)
CC(C)OC(=O)C=C1C[C@@H](c2cccc(C(F)(F)F)c2)O[C@@H](c2cccc(C(F)(F)F)c2)O1	0.081 (inactive) and 0.769 (inactive)	0.78 and 0.781	0.15 and -0.473	-2.72 (inactive) and -1.27 (inactive)	-0.394 (inactive) and -0.391 (inactive)	-0.854 (inactive) and -0.46 (inactive)
C=CCN(C(=O)C1N(CCCCCCO)C(=O)C2C(C(=O)O)C3C=CC21O3)c1ccc(OC)cc1 (centres undefined)	1.14 (inactive) and 1.15 (inactive)	-2.27 and -0.654	-0.424 and 0.0379	-1.08 (inactive) and -0.0174 (inactive)	-0.598 (inactive) and -0.471 (inactive)	-0.451 (inactive) and -0.198 (inactive)
C=CCN(CCCCC)C(=O)C(c1cccs1)N(CCOCCO)C(=O)/C=C\C(=O)O (centres undefined)	-0.44 (inactive) and -0.841 (inactive)	-0.265 and -0.343	-0.102 and -0.0618	-0.478 (inactive) and -0.603 (inactive)	-0.0506 (inactive) and -0.514 (inactive)	0.425 (inactive) and 0.965 (inactive)
C=CCN(Cc1ccccc1)C(=O)C(c1cccs1)N(C(=O)/C=C\C(=O)O)c1c(Cl)cccc1CO (centres undefined)	-0.422 (inactive) and -0.522 (inactive)	-0.367 and -1.55	-0.82 and -0.106	1.14 (inactive) and 0.425 (inactive)	-0.347 (inactive) and 0.628 (inactive)	0.0032 (inactive) and 0.521 (inactive)
CCCCN1CC=CC23O[C@@H]4C=CCCOC(=O)C4[C@H]2C(=O)N(C(C)CO)[C@@H]3C1=O (some centres undefined)	-0.0981 (inactive) and -0.455 (inactive)	-0.41 and -0.585	0.0728 and -0.271	-5.84 (inactive) and -4.77 (inactive)	0.34 (inactive) and -0.204 (inactive)	0.293 (inactive) and -0.258 (inactive)
CC(C)OC(=O)C=C1C[C@@H](c2ccccc2)O[C@@H](c2ccccc2)O1	-0.0817 (inactive) and 0.574 (inactive)	0.686 and 0.831	-0.129 and 0.276	-3.55 (inactive) and -3.56 (inactive)	-0.502 (inactive) and -0.334 (inactive)	-0.687 (inactive) and -0.132 (inactive)
CN1C(=O)C2CC=C([C@H]3Oc4ccccc4S(=O)(=O)N4CCC[C@@H]34)CC2C1=O (some centres undefined)	-0.0989 (inactive) and 0.181 (inactive)	-0.128 and -1.09	-0.292 and -0.542	-2 (inactive) and -1.92 (inactive)	0.0695 (inactive) and 0.549 (inactive)	-0.12 (inactive) and 0.575 (inactive)
C=CCN(C(=O)C1N(c2c(Cl)cccc2CO)C(=O)C2C(C(=O)O)C3C=CC21O3)C(C)(C)C (centres undefined)	0.13 (inactive) and -0.96 (inactive)	0.106 and -0.591	-1.76 and 0.0813	-1.56 (inactive) and 0.87 (inactive)	-0.198 (inactive) and -0.391 (inactive)	0.0398 (inactive) and 1.14 (inactive)
C=CCN(CCCCC)C(=O)C1N(C(C)(C)CO)C(=O)C2C(C(=O)O)C3C=CC21O3 (centres undefined)	-0.53 (inactive) and -1 (inactive)	-0.417 and -1.97	-0.0999 and 0.86	-0.598 (inactive) and 0.0686 (inactive)	0.0341 (inactive) and -0.15 (inactive)	0.436 (inactive) and 0.287 (inactive)
C=CCN(C(=O)C(c1cccs1)N(CCOCCO)C(=O)/C=C\C(=O)O)C(C)(C)C (centres undefined)	-0.344 (inactive) and 0.0156 (inactive)	-0.281 and -0.228	0.0905 and 0.921	0.175 (inactive) and -0.386 (inactive)	0.0502 (inactive) and -0.289 (inactive)	-0.124 (inactive) and 0.0803 (inactive)
CCOC(=O)C[C@H]1[C@H](OC(=O)c2ccccc2-c2ccccc2)[C@@H](NC(=O)Cc2ccc(OC)cc2)c2cc(OCCCO)ccc2N1C(=O)Cc1ccc(OC)cc1	0.645 (inactive) and -0.44 (inactive)	0.0988 and -0.0465	-1.83 and -1.26	-0.622 (inactive) and -3.3 (inactive)	-0.901 (inactive) and 0.898 (inactive)	-0.496 (inactive) and 0.836 (inactive)
C=CC[C@@H](O)c1ccc(OCCO)cc1	-0.0335 (inactive) and 0.172 (inactive)	0.184 and -0.25	0.667 and 0.717	-0.948 (inactive) and -0.931 (inactive)	-0.442 (inactive) and -0.507 (inactive)	0.186 (inactive) and -0.0561 (inactive)
